According to PubChem BioAssay:
Calls of active or inactive are those of the source.

Experiments:
[1] = system: Human papillomavirus type 1a protein E7 (residues 44-93); assay: HPV1a E7 fragment binders on microarrays, primary screen, biochemical, small-molecule microarray, residues 44-93, 635 nm fluorescence (AID 1108); conditions: small-molecule microarray binding, fluorescence 635 nm; higher = more signal;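 note: E7 fragment applied at 1 µg/mL in TBST for 1 h at 4 C; score combines spot fluorescence with its signal to noise ratio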
[2] = modulators of HCV replicon luciferase signal, primary screen, HCV replication inhibitor project, Huh7 cells, luciferase reporter (AID 1109); conditions: 48 h, higher = more signal;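 note: huh7 hepatoma cells harbouring a luciferase neomycin HCV replicon reporter; luciferase luminescence as measure of HCV replicon replication; test concentration not given here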
[3] = target: Left-right determination factor 2 (Homo sapiens) (UniProt O00292); assay: LEFTY2 binders on small-molecule microarrays, primary screen, biochemical, small-molecule microarray, 635 nm fluorescence scan (AID 1110); conditions: LEFTY2 binding, higher = more signal
[4] = target: Calmodulin-1 (Homo sapiens) (UniProt P0DP23); assay: CALM1 binders on microarrays, EGTA buffer, profiling panel, biochemical, small-molecule microarray, Cy5-labelled CALM1 (AID 1111); conditions: Cy5-CALM1 binding fluorescence, higher = more signal;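 note: labelled calmodulin applied in Tris saline Tween buffer holding calcium plus EGTA and DTT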
[5] = target: Calmodulin-1 (Homo sapiens) (UniProt P0DP23); assay: calcium-bound CALM1 binders on microarrays, profiling panel, artefact control for SMM control-protein annotation, biochemical, small-molecule microarray, Cy5-labelled CALM1, plus calcium (AID 1112); conditions: Cy5-CALM1 binding fluorescence, higher = more signal;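 note: score merges spot fluorescence with signal to noise from triplicate slides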
[6] = small-molecule microarray binders of probe aWnt5a, primary screen, biochemical, biotinylated probe, 635/667 nm fluorescence (AID 1113); conditions: higher = more signal;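 note: score merges 667 nm fluorescence intensity with signal-to-noise per printed feature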
[7] = small-molecule microarray binders of probe aShh, primary screen, biochemical, biotinylated probe, 635/667 nm fluorescence (AID 1114); conditions: higher = more signal;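 note: probe is biotin-labelled aShh protein from a stem cell growth factor screen; measures binding of labelled protein to compounds printed on the slide; score merges feature fluorescence at 667 nm with signal-to-noise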
[8] = small-molecule microarray binders of probe aNog, primary screen, biochemical, biotinylated probe, 635/667 nm fluorescence (AID 1115); conditions: higher = more signal;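 note: probe is biotinylated aNog protein used at 0.15 µg/mL for 1 h at 4 C; z-score combines 667 nm fluorescence of each spot with its signal to noise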
[9] = target: Torsin-1A-interacting protein 1 (Homo sapiens) (UniProt Q5JTV8); assay: LAP1 binders from COS7 cell lysate, primary screen, small-molecule microarray, 635/667 nm fluorescence (AID 1116); conditions: COS7-hLAP1 lysate binding, 635 nm fluorescence, higher = more signal
[10] = target: Alpha-bungarotoxin (Bungarus multicinctus) (UniProt P60615); assay: alpha-bungarotoxin binders on microarray, profiling panel, artefact control for SMM control protein annotation, biochemical, small-molecule microarray, Alexa647 label, 635/667 nm fluorescence (AID 1117); conditions: alpha-BTX-A647 binding fluorescence, higher = more signal
[11] = target: Albumin (Bos taurus) (UniProt P02769); assay: bovine serum albumin binders on microarray, profiling panel, artefact control for SMM control protein annotation, biochemical, small-molecule microarray, Alexa647 label, 635/667 nm fluorescence (AID 1118); conditions: BSA-A647 binding, fluorescence 635 nm, higher = more signal;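 note: score merges 667 nm emission intensity and signal-to-noise per printed compound spot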
[12] = small-molecule microarray binders of probe aXIP, primary screen, biochemical, NeuroSMM set, 635/667 nm fluorescence (AID 1119); conditions: higher = more signal, called active from +8 up or from −8 down;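 note: probe is the protein aXip251-270 applied at 1 µg/mL to compound-printed slides; binding of probe to printed compounds measured as 667 nm fluorescence plus signal to noise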
[13] = small-molecule binders of probe aNOTCH3, primary screen, biochemical, small-molecule microarray, 635/667 nm fluorescence (AID 1120); conditions: higher = more signal;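 note: probe is a biotin-tagged antibody raised against NOTCH3 rather than NOTCH3 protein; score merges spot fluorescence near 667 nm with spot signal to noise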
[14] = small-molecule binders of probe aNOTCH2, primary screen, biochemical, small-molecule microarray, 635/667 nm fluorescence (AID 1121); conditions: higher = more signal;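 note: score merges feature fluorescence read at 667 nm with its signal to noise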
[15] = target: Carbonic anhydrase 2 (Homo sapiens) (UniProt P00918); assay: CAII small-molecule binders, profiling panel, biochemical, small-molecule microarray, Alexa647-labelled CAII (AID 1122); conditions: CAII-A647 binding fluorescence, higher = more signal
[16] = COS7 lysate on small-molecule microarray, probe aHis, 635 nm (AID 1123); conditions: COS7 cell lysate, fluorescence, higher = more signal;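 note: z-score combines 667nm fluorescence intensity with signal-to-noise per printed compound spot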
[17] = compound binding in COS7 lysate, probe aLAP1, primary screen, cell lysate, small-molecule microarray (AID 1124); conditions: probe aLAP1, fluorescence, higher = more signal;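 note: lysate comes from COS7 cells expressing LAP1 and is applied at 0.3 µg/mL; score merges spot fluorescence near 667 nm with signal-to-noise over triplicate slides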
[18] = system: Sam68 (KHDRBS1); assay: Sam68 small-molecule binders, primary screen, biochemical, small-molecule microarray, 635 nm fluorescence (AID 1125); conditions: small-molecule microarray binding, higher = more signal;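 note: score merges 667 nm channel intensity with signal to noise over triplicate slides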
[19] = system: Chordin-like protein 2 (CHRDL2); assay: CHRDL2 small-molecule binders, primary screen, biochemical, small-molecule microarray, 635 nm fluorescence (AID 1126); conditions: small-molecule microarray binding, fluorescence 635 nm; higher = more signal;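 note: printed compound slides probed with Chrdl2 protein at 4 µg/mL for 1 h at 4 C; score merges 667 nm emission intensity with signal to noise over three replicate slides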
[20] = target: Concanavalin-A (Canavalia ensiformis) (UniProt P02866); assay: ConA small-molecule binders, primary screen, artefact control for SMM control protein annotation, biochemical, small-molecule microarray, Alexa647 label, 635 nm (AID 1127); conditions: ConA-A647 binding fluorescence, higher = more signal;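 note: z combines 667 nm emission intensity with signal-to-noise across three replicate slides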
Sequence of Concanavalin-A (Canavalia ensiformis) (P02866 whole entry, looked up): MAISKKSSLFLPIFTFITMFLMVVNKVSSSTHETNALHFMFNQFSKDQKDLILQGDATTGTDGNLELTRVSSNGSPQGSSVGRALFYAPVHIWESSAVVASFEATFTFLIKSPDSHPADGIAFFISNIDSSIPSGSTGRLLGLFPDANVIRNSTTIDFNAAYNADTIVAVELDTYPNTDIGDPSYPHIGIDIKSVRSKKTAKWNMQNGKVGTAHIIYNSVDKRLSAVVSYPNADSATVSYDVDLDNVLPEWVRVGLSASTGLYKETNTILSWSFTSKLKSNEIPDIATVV

Sequence of Albumin (Bos taurus) (P02769 whole entry, looked up): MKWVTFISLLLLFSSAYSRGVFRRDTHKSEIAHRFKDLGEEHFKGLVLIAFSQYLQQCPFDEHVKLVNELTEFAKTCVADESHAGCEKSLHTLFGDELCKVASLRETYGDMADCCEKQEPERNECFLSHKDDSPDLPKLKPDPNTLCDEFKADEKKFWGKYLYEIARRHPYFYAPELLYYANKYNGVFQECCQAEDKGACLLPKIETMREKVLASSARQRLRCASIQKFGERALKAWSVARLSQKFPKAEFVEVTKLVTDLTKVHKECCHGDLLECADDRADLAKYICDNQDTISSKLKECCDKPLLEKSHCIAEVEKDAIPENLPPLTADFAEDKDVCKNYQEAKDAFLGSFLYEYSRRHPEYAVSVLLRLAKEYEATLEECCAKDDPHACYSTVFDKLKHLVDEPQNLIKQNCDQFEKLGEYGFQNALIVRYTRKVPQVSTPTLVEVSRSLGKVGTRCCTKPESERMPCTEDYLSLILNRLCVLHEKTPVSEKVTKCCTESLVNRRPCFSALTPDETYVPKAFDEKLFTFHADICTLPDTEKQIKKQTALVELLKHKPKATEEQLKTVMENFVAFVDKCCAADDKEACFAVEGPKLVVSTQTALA
Sequence of Torsin-1A-interacting protein 1 (Homo sapiens) (Q5JTV8 whole entry, looked up): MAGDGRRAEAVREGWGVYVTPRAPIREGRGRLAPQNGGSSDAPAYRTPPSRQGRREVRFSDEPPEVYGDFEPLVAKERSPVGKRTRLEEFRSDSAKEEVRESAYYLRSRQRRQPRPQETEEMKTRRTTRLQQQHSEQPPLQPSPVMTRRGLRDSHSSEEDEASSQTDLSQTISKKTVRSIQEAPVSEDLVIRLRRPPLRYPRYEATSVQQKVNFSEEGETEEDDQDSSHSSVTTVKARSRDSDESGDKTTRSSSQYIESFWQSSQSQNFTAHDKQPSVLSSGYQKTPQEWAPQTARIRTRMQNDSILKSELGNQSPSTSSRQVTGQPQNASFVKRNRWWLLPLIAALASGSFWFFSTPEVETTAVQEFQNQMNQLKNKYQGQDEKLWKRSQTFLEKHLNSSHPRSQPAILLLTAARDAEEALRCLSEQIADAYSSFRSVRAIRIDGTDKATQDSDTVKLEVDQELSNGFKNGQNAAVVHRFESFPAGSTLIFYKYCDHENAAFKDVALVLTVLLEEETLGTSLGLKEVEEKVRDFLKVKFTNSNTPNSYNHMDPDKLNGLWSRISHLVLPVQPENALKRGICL
Sequence of Left-right determination factor 2 (Homo sapiens) (O00292 whole entry, looked up): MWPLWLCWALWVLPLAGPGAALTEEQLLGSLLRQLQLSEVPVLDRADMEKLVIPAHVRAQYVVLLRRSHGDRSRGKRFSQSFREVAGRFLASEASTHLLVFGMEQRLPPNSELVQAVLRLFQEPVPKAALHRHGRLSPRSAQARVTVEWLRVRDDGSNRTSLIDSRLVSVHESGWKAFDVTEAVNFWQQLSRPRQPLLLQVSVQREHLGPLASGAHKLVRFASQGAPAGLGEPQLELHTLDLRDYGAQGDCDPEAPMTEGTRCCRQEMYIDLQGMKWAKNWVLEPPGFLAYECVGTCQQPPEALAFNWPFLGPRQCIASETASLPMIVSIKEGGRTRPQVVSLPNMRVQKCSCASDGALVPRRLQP
Sequence of Alpha-bungarotoxin (Bungarus multicinctus) (P60615 whole entry, looked up): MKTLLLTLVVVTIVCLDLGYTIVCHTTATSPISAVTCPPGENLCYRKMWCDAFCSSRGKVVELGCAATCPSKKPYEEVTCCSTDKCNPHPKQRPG

SMILES	composite z-score [1]	z-score [2]	composite z-score [3]	composite z-score [4]	composite z-score [5]	composite z-score [6]	composite z-score [7]	composite z-score [8]	composite z-score [9]	composite z-score [10]	composite z-score [11]	composite Z-score [12]	composite z-score [13]	composite z-score [14]	composite z-score [15]	composite z-score [16]	composite z-score [17]	composite z-score [18]	composite z-score [19]	composite z-score [20]
COCCOC(=O)N1C(=O)[C@@]2(c3cc(C#Cc4ccc(OC)cc4)ccc31)[C@H](C(=O)N1CCCCCCC1)[C@H]1C(=O)O[C@H](c3ccccc3)[C@H](c3ccccc3)N1[C@@H]2c1ccccc1OCCO	1.35	-0.0111	0.647	2.42	1.49	1.16	0.451	1.53	4.47	2.27	0.768	4.24 (inactive)	1.49	0.793	0.472	3	1.3	1.3	1.21	0.893
CC(C)C[C@@H]1NC(=O)[C@H]2C[C@@H](C(=O)NCCCCCNC(=O)CS)[C@@H](c3ccc(O)cc3)N2C1=O	1.46	-0.28	0.679	1.03	-0.568	0.23	0.203	-0.324	0.602	1.54	-0.796	0.0136 (inactive)	-0.171	-0.144	0.414	2.08	0.873	1.31	0.795	0.885
COC(=O)c1c(CC[C@@H](CO)NC(=O)N[C@@H](Cc2ccccc2)Cn2cc(-c3cncn3C)nn2)oc(C(C)=O)c1C(=O)OC	1.47	-0.594	-0.338	0.162	-0.329	-0.124	-0.0866	-0.394	1.62	0.581	0.979	0.047 (inactive)	0.212	-0.144	0.648	1.95	0.512	1.21	-0.722	1.07
COCCOC(=O)N1C(=O)[C@@]2(c3cc(C#CCC(C(=O)OC)C(=O)OC)ccc31)[C@H](C(=O)N1CCCCCCC1)[C@H]1C(=O)O[C@H](c3ccccc3)[C@H](c3ccccc3)N1[C@@H]2c1ccccc1OCCO	1.32	-2.25	1.09	2.56	1.63	0.931	2.96	3.14	3.82	2.51	0.847	0.269 (inactive)	1.91	0.689	0.761	3.14	1.16	1.29	1.44	1.06
C[C@]1(C(=O)NCC(F)(F)F)c2ccccc2C(=O)N(Cc2ccc(OC(F)(F)F)cc2)[C@H]1c1ccc(CO)cc1	0.26	-1.11	-0.143	-0.0779	-0.373	-0.154	-0.0626	-0.519	-0.115	0.25	0.499	-0.568 (inactive)	-0.179	-0.171	0.481	0.751	0.0891	0.185	-0.0339	0.422
C=C(/C(=C/C[C@@H](OC(C)=O)c1ccccc1OCCO)c1cc(C(=O)OC)ccc1OC)C(C)C	0.326	-1.69	-0.0061	0.543	-0.692	-0.0643	-0.304	0.051	0.385	-0.598	0.344	0.231 (inactive)	0.217	-0.0548	0.697	0.335	-0.394	0.373	-0.134	1.02
C=CCOC(=O)[C@H]1[C@@H]2C(=O)O[C@@H](c3ccccc3)[C@@H](c3ccccc3)N2[C@@H](c2ccc(OCCOC(=O)[C@@H]3C[C@@H]4C(=O)N[C@@H](Cc5ccccc5)C(=O)N4[C@@H]3c3ccc(O)cc3)cc2)[C@]12C(=O)Nc1ccccc12	1.35	-1.85	0.747	1.48	0.0137	-0.124	-0.232	0.281	0.409	0.948	0.527	0.129 (inactive)	0.0382	-0.181	0.67	1.74	0.509	1.3	1.11	1.16
COc1ccc(C#Cc2ccc3c(c2)[C@]2(C(=O)N3)[C@H](C(=O)Nc3nc4ccccc4s3)[C@H]3C(=O)O[C@H](c4ccccc4)[C@H](c4ccccc4)N3[C@@H]2c2ccc(OCCO)cc2)cc1	0.801	-2.03	0.651	2.19	0.915	0.0377	0.337	0.302	2.08	1.75	0.789	0.403 (inactive)	0.109	-0.0486	0.622	2.46	0.816	1.31	0.254	1.17
CCCC[C@@H]1C[C@H]1[C@@H](NC(=O)c1ccc(C(F)(F)F)cc1)c1ccc(C(=O)OC)cc1	0.733	-1.33	0.497	0.995	0.271	0.869	2.11	0.238	1.27	1.48	0.0711	0.0888 (inactive)	0.0501	-0.0347	0.441	1.27	1.25	0.504	1.27	0.441
CC(C)CNC(=O)[C@@H]1c2ccccc2C(=O)N(CC23CC4CC(CC(C4)C2)C3)[C@H]1c1ccc(CO)cc1	1.34	-1.05	0.0408	0.725	0.769	-0.0685	0.14	-0.436	0.862	1.15	0.486	0.642 (inactive)	-0.004	-0.14	0.132	1.74	0.0747	0.985	-0.284	1.07
COCCOC(=O)N1C(=O)[C@@]2(c3cc(C#CCCO)ccc31)[C@H](C(=O)N1CCN(c3ncccn3)CC1)[C@H]1C(=O)O[C@H](c3ccccc3)[C@H](c3ccccc3)N1[C@@H]2c1ccc(O)cc1	0.228	-1.65	0.0272	-0.444	-0.559	-0.0179	0.0074	1.01	0.894	1.85	0.506	0.168 (inactive)	-0.236	-0.245	0.244	1.4	0.298	1.29	0.182	0.983
